Assay results published in PubChem BioAssay AID602313 (National Center for Advancing Translational Sciences (NCATS), 2012).
Among all 390,000 compounds or so, about 760 (0.19%) were called active. Another 3% or so got no clear call; they are omitted. Calls come from the whole dose curve; as a rule, active = well fitted inhibition curve with a large enough effect; inconclusive = small, poorly fitted or top-dose-only effect; inactive = flat fitted curve, though single readings scatter. This excerpt belongs to a sample that is enriched for actives.

Assay: qHTS for Inhibitors of Vif-A3F Interactions: qHTS; note: nearly all actives have a fitted effect of over 65% in size
Conditions: HeLa A3F-eYFP + Vif (tagged APOBEC3F with the HIV-1 protein that degrades it), YFP fluorescence increase; series mostly up to 46.1 µM
Description: The recent discovery and characterization of host restriction factors, which provide a potent defense to invading retroviruses, has provided new targets for antiviral drug development. APOBEC3G (A3G) and APOBEC3F (A3F) are potent cytidine deaminases that block HIV-1 replication; HIV-1 expresses the Vif protein, which counteracts A3G and A3F by binding to them and inducing their proteasomal degradation. The Vif-A3G and Vif-A3F interactions provide two potential targets for development of small molecules which can interfere with the ability of Vif to degrade A3G or A3F. […] To identify inhibitors that can interfere with Vif mediated degradation of A3G and A3F, we have developed Hela cell lines that stably express A3G or A3F tagged with eYFP at the C-terminal end (A3G-eYFP or A3F-eYFP, respectively) and Vif. In the absence of an inhibitor, Vif induces degradation of A3G-eYFP and A3F-eYFP, and the cells are not fluorescent. In the presence of an inhibitor, it is expected that Vif will be unable to degrade A3G-eYFP and/or A3F-eYFP, resulting in an increase in yellow fluorescence. In this assays Vif A3F was screened against the Molecular Library Small Molecule Repository (MLSMR). NIH Chemical Genomics Center [NCGC] NIH Molecular Libraries Probe Centers Network [MLPCN] MLPCN Grant: MH093245 Assay Submitter (PI): Vinay Pathak, National Cancer Institute
5 uL of 700 cells/well of A3F-YFP cells are dispensed into black, clear bottom plates. The plates are incubated overnight at 37 deg C. 23 nL of compounds are added by pintool. The plates are incubated overnight at 37 deg C and then read on the TTP Acumen (Ex 488/ Em 500-530).
Potency is the fitted concentration of half-maximal effect.

Potency, active:
CCc1nc(Nc2ccc3nccnc3c2)c2oc3ccccc3c2n1 22.4 µM
CC(=O)c1cccc(NC(=O)C2CCCN(S(=O)(=O)c3cccc4nonc34)C2)c1 (centres undefined) 31.6 µM
N#CCSc1ccccc1NC(=O)CN1C(=O)NC(CCc2ccccc2)C1=O (centres undefined) 25.1 µM
O=C(OC12CC3CC(CC(C3)C1)C2)c1ccc(NCc2cc(O)ccc2O)cc1 22.4 µM
O=C(Cc1nc2ccccc2[nH]c1=O)c1ccc(Cl)cc1 12.6 µM
CCOC(=O)c1cc2n(c1N)-c1ccccc1C2=O 7.08 µM

Potency, inactive:
COc1cccc(CNC(=O)C2CCC(CNS(=O)(=O)c3cccs3)CC2)c1 (centres undefined)
COc1ccc(Nc2ncc(C(=O)Nc3cc(C)ccc3OC)c3ccccc23)cc1
O=C(CCCn1c(=O)c2cccn2c2cccnc21)NCc1ccc(F)cc1
Cc1ccc(Cn2c(CCCNC(=O)C3CCCCC3)nc3ccccc32)cc1
COc1ccc(C(=O)Nc2ccc(-n3nncc3-c3ccccc3)cc2)cc1OC
CCOCCCNC(=O)c1ccc2nc(CCc3ccccc3)oc2c1
CC(C)c1ccc(C2CC(=O)N3CN(C4CCCCC4)CSC3=C2C#N)cc1 (centres undefined)
COc1ccc(NC(=O)c2sc3nc(-c4cc5cccc(OC)c5oc4=O)[nH]c(=O)c3c2C)cc1
CCOc1ccc(N2CC(c3nc4ccccc4n3CCOc3ccc(OC)cc3)CC2=O)cc1 (centres undefined)
CCc1cnc2c(c1SCC(=O)c1ccccc1)c(=O)n(C)c(=O)n2C
CC(=O)N/C(=N/c1nc(C)cc(C)n1)Nc1ccc(F)cc1F
Cc1nn2c(=O)cc(COC(=O)CNC(=O)c3ccc(F)cc3)nc2s1
CCOc1cc(C(=O)NCCc2csc3nc(-c4ccc(C)cc4)nn23)cc(OCC)c1OCC
COC(=O)c1ccccc1NC(=O)c1ccc(COc2ccccc2Cl)o1
CC(C)c1ccc(NC(=O)c2ccc(Cn3nc(N4CCN(c5ccccc5)CC4)ccc3=O)o2)cc1
COc1ccccc1Nc1nc(N)nc(N)c1S(=O)(=O)c1ccccc1
Fc1ccc(-n2ncc3c(Nc4ccc(Oc5ccccc5)cc4)ncnc32)cc1
CC(C)c1ccc(NC(=O)c2cc(S(=O)(=O)N3CCc4ccccc4C3)ccc2F)cc1
Fc1ccc(CN2CCc3nc(Nc4ccccc4)ncc3C2)cc1F
COc1ccc(C2c3c(oc4ccccc4c3=O)C(=O)N2Cc2ccc3c(c2)OCO3)cc1 (centres undefined)
CCOC(=O)c1cccc(NC(=O)c2cc(CN3CCCC3)on2)c1
CCOc1ccc(NC(=O)c2c(NC(=O)Cc3ccccc3)sc3c2CCCCC3)cc1
CCCOC(=O)c1c(NC(=O)c2cc3nc(-c4ccc(OC)cc4)cc(C(F)(F)F)n3n2)sc2c1CCCC2
Cc1ccc2nc(COc3ccccc3NC(=O)Nc3ccc(F)c(Cl)c3)cc(=O)n2c1
Cc1ccccc1CN1CCC(CNC(=O)c2cc3ccc4cccnc4c3[nH]2)CC1
Cc1ccc(-c2noc(-c3nnn(-c4cccc(C(F)(F)F)c4)c3N)n2)cc1
Cc1ccc(COC(=O)CN2C(=O)NC3(CCCC3)C2=O)cc1
CCCCOc1ccc(C(=O)N2CC(=O)Nc3ccc(Br)cc3C2c2ccc(F)cc2)cc1 (centres undefined)
O=C(NC1CC(=O)N(c2ccccc2)C1)c1ccco1 (centres undefined)
Cc1cccc(-c2nnc(SCC(=O)N3CCCc4ccccc43)o2)c1
O=C(NCc1ccccc1)c1ccc2c(c1)nc1n2CCCCC1
COc1ccccc1NC(=O)c1oc2ccccc2c1NC(=O)C(C)C
Cn1ccc2cc(S(=O)(=O)N3CCCC(C(=O)NCc4ccccc4F)C3)ccc21 (centres undefined)
CCOC(=O)c1c(S(=O)(=O)N2CCC(C(=O)NCc3ccccc3OC)CC2)c(C)n(C)c1C
O=C(NCCc1csc(-c2ccc(C(F)(F)F)cc2)n1)C(=O)Nc1ccc(F)c(Cl)c1
CCCCOc1ccc(NC(=O)c2cc3c(n(-c4ccc(Cl)cc4)c2=O)CCCC3=O)cc1
Cc1cn(C)c(CC(=O)NCc2ccc(Cl)cc2)c1C(=O)O
Cc1ccc(-c2cc(C(=O)Oc3ccccc3Cl)no2)cc1C
CCCS(=O)(=O)c1ncc(Cl)c(C(=O)Nc2scc(-c3ccccc3)c2C(=O)OCC)n1
CCCCN(CC)C(=O)c1c[nH]c2ccc(S(=O)(=O)Nc3cccc(OC)c3)cc2c1=O
COC(=O)c1ccccc1NC(=O)Cn1c(=O)cc(C)c2c(C)nn(-c3cccc(Cl)c3C)c21
CCNC(=O)c1cc2n(n1)CCCN(Cc1ccc(C)cc1)C2=O
CC(OC(=O)CN1C(=O)C2CCCCC2C1=O)C(=O)Nc1ncc(Cl)cc1Cl (centres undefined)
